Measured values: PubChem BioAssay AID1159580 (chemical genetic matrix, 2015)
Out of some 5,500 compounds screened, about 2,000 (36%) were called active. Another 18% or so got no clear call; they are omitted. No stated cut-off is given here; in the data, active means normalized growth mostly below about 0.91 (no sharp cut-off); inconclusive means no clear call, values can overlap the other calls; inactive means mostly above about 0.92. The list shows a part of the results.

Assay: chemical genetic growth profiling, strain panel (AID 1159580);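 further: tested at 20 µM; growth read once vehicle control cultures reached saturation at 30 °C; 1 = growth at the plate median or of vehicle wells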
Conditions: S. cerevisiae deletion strains, growth OD

Measured: normalized growth

c1ccc(-c2ccc(-c3csc(-c4cccnc4)n3)cc2)cc1
inactive: locus YAL013W, strain DEP1, stronger effect = lower value 1.01 | locus YBR229C, strain ROT2, stronger effect = lower value 1.02 | locus YCL061C, strain MRC1, stronger effect = lower value 0.951 | locus YDL101C, strain DUN1, stronger effect = lower value 0.972 | locus YDR150W, strain NUM1, stronger effect = lower value 1 | locus YEL061C, strain CIN8, stronger effect = lower value 1.01 | locus YGR078C, strain PAC10, stronger effect = lower value 0.997 | locus YHR030C, strain SLT2, stronger effect = lower value 1.04 | locus YHR087W, strain rtc3, stronger effect = lower value 1.01 | locus YJL187C, strain SWE1, stronger effect = lower value 0.979 | locus YJR043C, strain POL32, stronger effect = lower value 0.975 | locus YJR075W, strain HOC1, stronger effect = lower value 1.03 | locus YKL190W, strain CNB1, stronger effect = lower value 1.02 | locus YLR039C, strain RIC1, stronger effect = lower value 1.01 | locus YLR058C, strain SHM2 (second series), stronger effect = lower value 1.02 | locus YLR085C, strain ARP6, stronger effect = lower value 0.991 | locus YLR262C, strain YPT6, stronger effect = lower value 1.09 | locus YML094W, strain GIM5, stronger effect = lower value 1 | locus YMR219W, strain ESC1, stronger effect = lower value 1.02 | locus YMR263W, strain SAP30, stronger effect = lower value 0.992 | locus YMR307W, strain GAS1, stronger effect = lower value 0.896 | locus YNL153C, strain GIM3, stronger effect = lower value 0.956 | locus YNL298W, strain CLA4 (second series), stronger effect = lower value 1.04 | locus YNL322C, strain KRE1, stronger effect = lower value 1.03 | locus YNR030W, strain Alg12, stronger effect = lower value 1.01 | locus YOL006C, strain TOP1, stronger effect = lower value 1.08 | locus YPL055C, strain LGE1, stronger effect = lower value 0.944 | locus YPL241C, strain CIN2, stronger effect = lower value 0.979 | locus YPR135W, strain CTF4, stronger effect = lower value 1.08
